About 79,000 compounds went through this panel and 15% of them were active in at least one assay; those are over-represented in the sample as a whole. Calls of active or inactive are those of the source. Cut-off read from the data, not from the text of the source: active = growth inhibition above about 70%; inactive = the rest.
How the values were obtained:
[1] = NCI Yeast Anticancer Drug Screen. Data for the rad50 strain (AID 155);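 note: 0% = growth of vehicle-only cultures of the same strain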; details: S. cerevisiae rad50 strain growth inhibition; at 50.0 µM; active compounds read high
In short: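 A DNA repair-deficient yeast mutant serves as the test organism; compound-induced growth inhibition is calculated against vehicle-treated cells.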

[2] = NCI Yeast Anticancer Drug Screen. Data for the mec2-1 strain (AID 157); details: S. cerevisiae mec2-1 strain, at 50.0 µM, active compounds read high
In short: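 Vehicle-treated cultures served as reference for growth inhibition of compound-exposed mec2-1 yeast.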

[3] = NCI Yeast Anticancer Drug Screen. Data for the sgs1 mgt1 strain (AID 161);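 note: 0% = growth of cultures given vehicle only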; details: S. cerevisiae sgs1 mgt1 strain, at 50.0 µM, active compounds read high
In short: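 Read-out: growth inhibition vs vehicle controls. Cells: mutant yeast strain deficient in DNA damage repair.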

[4] = NCI Yeast Anticancer Drug Screen. Data for the cln2 rad14 strain (AID 165);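 note: 0% = growth equal to vehicle treated cultures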; details: S. cerevisiae cln2 rad14 strain, at 50.0 µM, active compounds read high
In short: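 Each compound was tested on cln2 rad14 yeast. Inhibition of growth was calculated against vehicle-exposed controls.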

[5] = NCI Yeast Anticancer Drug Screen. Data for the bub3 strain (AID 167); details: S. cerevisiae bub3 mutant strain, at 50.0 µM, active compounds read high
In short: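 Inhibition values come from growth of compound-treated mutant yeast normalised to vehicle-treated controls.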

[6] = NCI Yeast Anticancer Drug Screen. Data for the mlh1 rad18 strain (AID 175); details: S. cerevisiae mlh1 rad18 strain growth inhibition; at 50.0 µM; active compounds read high
In short: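 Vehicle-treated cultures served as the reference for growth inhibition in a yeast strain carrying DNA damage repair alterations exposed to each compound.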

Measured: growth inhibition

COC(CCCl)c1ccc(Cl)cc1 (stereo not drawn)
inactive: [1] 4.7% | [2] -43% | [3] -10.8% | [4] -4.5% | [5] -5.35% | [6] 26.8%

N#C/C(=C\NC(=S)N=Nc1c(O)[nH]c2ccccc12)c1nc2ccccc2s1
inactive: [1] 10.1% | [2] 2.3% | [3] 29.1% | [4] -10.1% | [5] 17.9% | [6] 14.5%

CCCCNc1ccc(-c2ccc(NCCCC)cc2)cc1
inactive: [1] 31.9% | [2] 4.3% | [3] -3.8% | [4] -36.1% | [5] -5.3% | [6] 59.5%

CN=S(=O)(OCCCCCOS(=O)(=NC)c1ccc(C)cc1)c1ccc(C)cc1 (stereo not drawn)
inactive: [1] 3.75% | [2] -33.8% | [3] -22.9% | [4] -43.4% | [5] -41.3% | [6] -34.9%

CCN1CCCC(N2c3ccccc3Sc3ccccc32)C1 (stereo not drawn)
inactive: [1] -9.15% | [2] -15.2% | [3] 8% | [4] -58.8% | [5] 8.5% | [6] -4%

COc1ccc(C)cc1NC(=O)SC(C)C
inactive: [1] -9.75% | [2] -18.9% | [3] 9.4% | [4] -5.2% | [5] 18.4% | [6] 6.1%

NNC(=O)N/N=C1\C(=O)N(c2nccs2)C(=O)C(=O)C1c1nc2ccccc2s1 (stereo not drawn)
inactive: [1] -26.1% | [2] -21.8% | [3] -33% | [4] 10.8% | [5] -5.15% | [6] -19.4%

CC12CCC3c4ccc(O)cc4CCC3C1CCC2=O (stereo not drawn)
inactive: [1] 26.2% | [2] -11.8% | [3] 14.7% | [4] 12.7% | [5] 18.5% | [6] 3.45%

CN(C)c1ncnc2c1cnn2C
inactive: [1] -9.55% | [2] -0.6% | [3] 9.3% | [4] -13.6% | [5] -0.7% | [6] 2.65%

CC(=O)CSc1ncnc2nc[nH]c12
inactive: [1] 0.1% | [2] 2.8% | [3] -0.5% | [4] -5.5% | [5] 5.85% | [6] -5.3%

Cc1ccccc1NC(=O)Oc1ccc(Cl)cc1C(=O)c1ccccc1
inactive: [1] -0.15% | [2] -27.4% | [3] 18.7% | [4] 24.4% | [5] 21.2% | [6] 11.4%

CCN(Cc1ccc(Cl)c(Cl)c1)c1ccc2nc(N)nc(N)c2c1C
active: [2] 84.6%
inactive: [1] 40% | [3] 50.9% | [4] 40.3% | [5] 6.15% | [6] 29.9%

CC(O)C(F)(F)C(F)(F)C(F)(F)F (stereo not drawn)
inactive: [1] 7.8% | [2] -16.6% | [3] 19.9% | [4] -2.1% | [5] -2.7% | [6] 20.8%

FC(F)(F)c1cc(NC2=NCCN=C(Nc3cc(C(F)(F)F)cc(C(F)(F)F)c3)SS2)cc(C(F)(F)F)c1
inactive: [1] -14.1% | [2] -29.7% | [3] -10.8% | [4] -2% | [5] -22% | [6] -15.6%

CCCCCCCCCCCCCCCCOc1ccccc1NC(=O)CC(C)=O
inactive: [1] -8.7% | [2] -18.9% | [3] -9.1% | [4] -5.85% | [5] -5.3% | [6] -3.95%

C1Cc2onc(-c3noc4c3CCC4)c2C1
inactive: [1] -11.2% | [2] -16.8% | [3] -15.2% | [4] 22.6% | [5] -14.2% | [6] -14.6%

O=C(CCl)Nc1ccccc1SCc1cc(Cl)cc2c1OCOC2
inactive: [1] -5.7% | [2] -16.4% | [3] 21.6% | [4] 22.9% | [5] 13.6% | [6] -8.9%

CC(=O)c1cccc(NS(=O)(=O)c2ccc(C)cc2)c1
inactive: [1] -4.85% | [2] -21.2% | [3] -18.1% | [4] -36.7% | [5] -7.9% | [6] 35.9%

C/C=C/C1OCC(CC)C(CCC)O1 (stereo not drawn)
inactive: [1] 36% | [2] 11.2% | [3] 1.85% | [4] -36.8% | [5] -17.9% | [6] -1.15%

N=C(N)c1nn(C2OC(CO)C(O)C2O)c2nc[nH]c(=O)c12 (stereo not drawn)
inactive: [1] 0.75% | [2] -9.5% | [3] 10.2% | [4] 17.6% | [5] 5.7% | [6] 27.1%

NCCCN1CCCC1=O
inactive: [1] -20.1% | [2] -21.3% | [3] -14.8% | [4] 1.8% | [5] -23.3% | [6] -15.1%

Cc1ccccc1CC(N)C(=O)O (stereo not drawn)
inactive: [1] 2.95% | [2] 10.7% | [3] 2.7% | [4] -15.2% | [5] 8.85% | [6] 1.85%

CCNc1ccc2ccccc2c1N=Nc1ccc(N=Nc2ccccc2)cc1
inactive: [1] -12.4% | [2] -30% | [3] 11.5% | [4] 9.75% | [5] -12.7% | [6] -8.55%

Cc1ccc(C)c(CN(C)C)c1O
inactive: [1] -0.8% | [2] -1.45% | [3] 4.9% | [4] 25.1% | [5] -11.1% | [6] 22.9%

O=C(O)C1CCCN1C(=O)OCc1ccccc1 (stereo not drawn)
inactive: [1] -23.4% | [2] -47.6% | [3] -17.9% | [4] -2.45% | [5] -22.9% | [6] -8.9%

Nc1nc2nnc(-c3ccccc3)c(-c3ccccc3)n2n1
inactive: [1] 12.8% | [2] 14.1% | [3] 6.4% | [4] 13.8% | [5] 9.65% | [6] -8.8%

Cc1cc(NC(=O)c2ccccc2)c(Cl)cc1N
inactive: [1] -26.4% | [2] -33.9% | [3] -11.9% | [4] -13.4% | [5] -21% | [6] -7.95%

COc1ccc2c(Cl)cc(NC(=O)Nc3c(C)cccc3C)nc2c1
inactive: [1] 5.8% | [2] 1.15% | [3] 13.9% | [4] 6.65% | [5] 21.1% | [6] 7.2%

CC(=O)O[C@H]1CC[C@]2(C)C3=C(C(=O)C[C@H]2C1(C)C)[C@]1(C)CC[C@H]([C@H](C)CCC(=O)O)[C@@]1(C)CC3=O
inactive: [1] 42.8% | [2] -8.05% | [3] 33.2% | [4] 3.5% | [5] 2.05% | [6] 0.4%

CCOc1ccc(NC(=S)N2CCC(CCCC3CCN(C(=S)Nc4ccc(OCC)cc4)CC3)CC2)cc1
inactive: [1] -6.6% | [2] -31.9% | [3] -15.1% | [4] 14.9% | [5] -9.05% | [6] -11.4%

CC1(c2ccccc2)CO1 (stereo not drawn)
inactive: [1] -2.8% | [2] -21.4% | [3] -7.85% | [4] -11.1% | [5] -14.9% | [6] 4.3%

OC1Cc2ccccc2C1
inactive: [1] -32.5% | [2] -26.4% | [3] -17.6% | [4] -31.8% | [5] -28.1% | [6] -18.6%

N#CC1(O)CCCCC1
inactive: [1] 42.6% | [2] 10.6% | [3] 14.7% | [4] 23.2% | [5] 17.9% | [6] 28.4%

CCOC(=O)c1cc(Cl)c(O)c(Cl)c1
inactive: [1] 4.5% | [2] -14% | [3] 1.4% | [4] 11.7% | [5] 3.25% | [6] 13.9%

CC(C)C(C)(C)C(=O)C(C)(C)C(C)(C)C
inactive: [1] -12.2% | [2] -2.65% | [3] -9.7% | [4] -35.5% | [5] 2.6% | [6] 7.95%

Cc1[nH]n(-c2ccccc2)c(=O)c1C=NC(=S)C(N)=S
inactive: [1] -24.4% | [2] -22.9% | [3] -20.4% | [4] -19.1% | [5] -54.4% | [6] -20.5%

O=CNCCc1ccccc1
inactive: [1] 7.25% | [2] -9.05% | [3] 6.85% | [4] 5% | [5] 6.3% | [6] 2.35%

Nc1ccc(F)c(Cl)c1F
inactive: [1] -11% | [2] -7.8% | [3] -14.3% | [4] -24.8% | [5] -1.75% | [6] -1.8%

Cc1ccc(N)c(S(=O)(=O)O)c1
inactive: [1] -4.85% | [2] 4.35% | [3] 0.75% | [4] -53.9% | [5] 8.85% | [6] -13.2%

NC(=O)OCCO
inactive: [1] 19.2% | [2] 6.45% | [3] 10.9% | [4] 9.65% | [5] -2.35% | [6] 26.5%

C=C(c1ccc(N(C)C)cc1)c1ccc(N(C)C)cc1
inactive: [1] -0.95% | [2] -2.55% | [3] -3.05% | [4] -40.4% | [5] 9.5% | [6] -5.3%

C=CCOc1ccc(Cl)cc1Cl
inactive: [1] 1.65% | [2] -4.4% | [3] -0.45% | [4] 4.6% | [5] 6.65% | [6] -1.75%

CC(=O)c1cccc(O)c1
inactive: [1] 5.8% | [2] -8.85% | [3] 6.65% | [4] 1.1% | [5] -5.1% | [6] 17.7%

Source: PubChem BioAssay (NCI)
